Several values for one entry are separate records, joined by “and”; a condition that tells them apart may be missing. Identical values can stand only once. Some structures have more than one record in an assay (separate samples or runs), and their calls can disagree. Activity calls are given as the source filed them. Rule for the calls: active = hit-call score of the fitted dose curve at least 0.9, where 1 is the maximum; inactive = score below 0.9.
These compounds were tested on KRT18 (gene 3875) (assay: BSK_BF4T_Keratin818: BioMAP Diversity Plus: BF4T Assay for Keratin 818 Biomarker Activity (AID 2284266)). Conditions: primary human bronchial epithelial cells with fibroblasts.
Description: BSK_BF4T is a cell-based, multiplexed-readout assay that uses bronchial epithelial cells and dermal fibroblasts, a human vascular primary cell, with measurements taken at 24 hours after chemical dosing in a microplate: 96-well plate.BSK_BF4T_Keratin818 is an assay component measured in the BSK_BF4T assay. It measures Keratin 8/18 antibody related to regulation of gene expression using ELISA technology.Data from the assay component BSK_BF4T_Keratin818 was analyzed at the endpoint, BSK_BF4T_Keratin818, in the positive analysis fitting direction relative to DMSO as the negative control and baseline of activity. Using a type of binding reporter, gain or loss-of-signal activity can be used to understand protein changes. To generalize the intended target to other relatable targets, this assay endpoint is annotated to the 'cell adhesion molecules' intended target family, where the subfamily is 'keratin'.
The levels of cell surface (or secreted, indicated by the prefix "s") biomarker endpoints were measured by ELISA. Overt cytotoxicity to cells in confluent adherent cultures (all systems other than the BT system) was assessed by measuring total protein levels using sulforhodamine B (SRB) staining in parallel cultures at the time of biomarker measurements, indicated as SRB endpoints. For proliferation assays for adherent cell types, individual cell types are cultured at sub-confluence and relative cell numbers quantified by SRB staining at time points optimized for each system (48 h: 3C and CASM3C systems; 72 h: BT and HDF3CGF systems; 96 h: SAg system). SRB was performed by staining cells with 0.1% SRB after fixation with 10% TCA and reading wells at 560 nm.Viability and proliferation of PBMC (T cells) was quantified by Alamar Blue reduction for the SAg and BT systems. For PBMC viability (referred to as PBMC Cytotoxicity within the assay endpoint names), cells were plated (75,000/well in a 96-well plate) and then chemical samples added for 1 h before addition of activators, SEB and TSST-1 (20 ng/mL final concentration each). Cells were incubated for 90 h. Then, Alamar Blue (20 uL/well) (Invitrogen, Cat DAL1100) was added for 6 h, and the plates were read with a fluorescence microplate reader at 546/580 nm (excitation/emission). For PBMC proliferation, cells were plated and activated as above but incubated for only 16 h prior to addition of Alamar Blue. Plates were read after 6 h.
For `C=CC(=O)OCCC(F)(F)C(F)(F)C(F)(F)C(F)(F)F`, the outcome was “inactive”.
With `O=C(O)C(F)(F)C(F)(F)C(F)(F)C(F)(F)C(F)(F)C(F)(F)C(F)F` the outcome was “inactive”.
With `NS(=O)(=O)C(F)(F)C(F)(F)C(F)(F)C(F)(F)C(F)(F)C(F)(F)F` the outcome was “inactive” and the AC50 was 30 µM (active).
For `C=CC(=O)OCC(F)(F)C(F)(F)C(F)(F)COC(=O)C=C`, the AC50 was 45.3 µM (active) and 51.1 µM (active).
In the case of `O=S(=O)(Cl)C(F)(F)C(F)(F)C(F)(F)C(F)(F)C(F)(F)C(F)(F)C(F)(F)C(F)(F)F`, the AC50 is reported as 48.5 µM (active) and the outcome is reported as “inactive”.
In the case of `O=C(O)CCC(F)(F)C(F)(F)C(F)(F)C(F)(F)C(F)(F)C(F)(F)C(F)(F)F`, the outcome is reported as “inactive”.
With `O=C(O)C(F)(F)C(F)(F)C(F)(F)OC(F)(C(F)(F)F)C(F)(F)F` the outcome was “inactive”.
With `C=CC(=O)OCC(F)(F)C(F)(F)C(F)(F)C(F)(F)C(F)(F)C(F)(F)C(F)(F)C(F)F` the outcome was “inactive”.
`O=S(=O)(O)CCC(F)(F)C(F)(F)C(F)(F)C(F)(F)F` was tested, and the outcome was “inactive”.
In the case of `O=C(O)CCC(F)(F)C(F)(F)C(F)(F)F`, the outcome is reported as “inactive”.
In the case of `OCC(F)(F)C(F)(F)C(F)(F)C(F)(F)C(F)(F)C(F)(F)CO`, the outcome is reported as “inactive”.
With `CCN(CCO)S(=O)(=O)C(F)(F)C(F)(F)C(F)(F)C(F)(F)C(F)(F)C(F)(F)C(F)(F)C(F)(F)F` the outcome was “inactive”.
In the case of `O=S(=O)(OCC(F)(F)F)C(F)(F)C(F)(F)C(F)(F)C(F)(F)F`, the outcome is reported as “inactive”.
`OCC(O)CC(F)(F)C(F)(F)C(F)(F)C(F)(F)F` (stereo not given) was tested, and the outcome was “inactive”.
For `FC(F)(F)C(F)(F)C(F)(F)CC1CO1` (stereo not given), the outcome was “inactive”.
In the case of `OCCCC(F)(F)C(F)(F)C(F)(F)C(F)(F)C(F)(F)C(F)(F)C(F)(F)C(F)(F)F`, the AC50 is reported as 47.1 µM (active) and 33.9 µM (active).
`OCC(O)CC(F)(F)C(F)(F)C(F)(F)C(F)(F)C(F)(F)C(F)(F)C(F)(F)C(F)(F)F` (stereo not given) was tested, and the outcome was “inactive”.
With `C=C(C)C(=O)OCC(F)(F)C(F)(F)C(F)(F)C(F)F` the outcome was “inactive”.
With `O=C(Cl)C(F)(F)C(F)(F)C(F)(F)C(F)(F)C(F)(F)C(F)(F)C(F)(F)F` the outcome was “inactive”.
In the case of `NC(=O)C(F)(F)C(F)(F)C(F)(F)C(F)F`, the outcome is reported as “inactive”.
With `NC(=O)C(F)(F)C(F)(F)C(F)(F)C(F)(F)C(N)=O` the outcome was “inactive”.
In the case of `OCC(F)(F)C(F)(F)C(F)(F)C(F)(F)C(F)(F)C(F)(F)C(F)(F)C(F)(F)CO`, the outcome is reported as “inactive”.
In the case of `FC(F)(F)C(F)(F)C(F)(F)C(F)(F)C(F)(F)C(F)(F)C(F)(F)CCI`, the outcome is reported as “inactive”.
`OCCCCC(F)(F)C(F)(F)C(F)(F)C(F)(F)F` was tested, and the outcome was “inactive”.
In the case of `OCC(F)(F)C(F)(F)C(F)(F)CO`, the outcome is reported as “inactive”.
With `O=C(O)C(F)(F)C(F)(F)C(F)(F)OC(F)(F)F` the outcome was “inactive”.
`NC(O)(C(F)(F)F)C(F)(F)F` was tested, and the outcome was “inactive”.
In the case of `NC(=O)C(F)(F)C(F)(F)C(F)(F)C(F)(F)C(F)(F)C(F)(F)C(F)(F)F`, the outcome is reported as “inactive”.
In the case of `O=C(Cl)C(F)(F)C(F)(F)C(F)(F)C(F)(F)C(F)(F)C(F)(F)F`, the outcome is reported as “inactive”.
With `OC(O)C(F)(F)C(F)(F)F` the outcome was “inactive”.
In the case of `O=C(O)C(F)(F)C(F)(F)C(F)(F)C(=O)O`, the outcome is reported as “inactive”.
In the case of `NCC(F)(F)C(F)(F)C(F)(F)C(F)(F)C(F)(F)C(F)(F)F`, the outcome is reported as “inactive”.
With `O=C(O)C(F)(F)OC(F)(F)C(F)(F)OC(F)(F)C(F)(F)OC(F)(F)F` the outcome was “inactive”.
`CNS(=O)(=O)C(F)(F)C(F)(F)C(F)(F)C(F)(F)C(F)(F)C(F)(F)C(F)(F)C(F)(F)F` was tested, and the outcome was “inactive”.
In the case of `CN(C(=O)C(F)(F)C(F)(F)C(F)(F)F)[Si](C)(C)C`, the outcome is reported as “inactive”.
In the case of `NCC(F)(F)C(F)(F)C(F)(F)C(F)(F)C(F)(F)C(F)(F)C(F)(F)C(F)(F)F`, the outcome is reported as “inactive”.
In the case of `COC(F)(C(F)F)C(F)(F)F` (stereo not given), the outcome is reported as “inactive”.
With `CCOC(=O)CC(=O)C(F)(F)C(F)(F)F` the outcome was “inactive”.

— PubChem BioAssay (EPA / NIEHS)
